# Measurements reported in PubChem BioAssay (NCI).
# About 79,000 compounds went through this panel and 15% of them were active in at least one assay; those are over-represented in the sample as a whole. A number with no mark means an inactive call. Activity calls are given as the source filed them. Cut-off read from the data, not from the text of the source: active = growth inhibition above about 70%; inactive = the rest.
# Key:
# [1] = NCI Yeast Anticancer Drug Screen. Data for the mec2-1 strain (AID 157); conditions: S. cerevisiae mec2-1 strain, hits give high values
# Outline: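 Cells of the genetically defined mec2-1 yeast strain are incubated with test compound. Inhibition of growth is calculated against vehicle-treated controls.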
# [2] = NCI Yeast Anticancer Drug Screen. Data for the rad14 strain (AID 159);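 note: 0% = growth of vehicle-treated control cultures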; conditions: S. cerevisiae rad14 strain growth inhibition, hits give high values
# Outline: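 Readout: yeast growth inhibition, referenced to vehicle-only cultures. Strain bears a defined alteration in DNA damage repair.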
# [3] = NCI Yeast Anticancer Drug Screen. Data for the sgs1 mgt1 strain (AID 161);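 note: 0% = growth of cultures given vehicle only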; conditions: S. cerevisiae sgs1 mgt1 strain, hits give high values
# Outline: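 Genetically altered yeast, compound exposure, growth inhibition relative to vehicle.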
# [4] = NCI Yeast Anticancer Drug Screen. Data for the cln2 rad14 strain (AID 165);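 note: 0% = growth equal to vehicle treated cultures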; conditions: S. cerevisiae cln2 rad14 strain, hits give high values
# Outline: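 The screen exposed genetically defined yeast (cln2 rad14) to test compounds and scored growth inhibition relative to vehicle-treated controls.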
# [5] = NCI Yeast Anticancer Drug Screen. Data for the bub3 strain (AID 167); conditions: S. cerevisiae bub3 mutant strain, hits give high values
# Outline: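 Part of a panel of yeast mutants defective in DNA damage repair or cell cycle regulation. Each strain is grown with compound, and inhibition is calculated relative to solvent-treated cultures.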
# [6] = NCI Yeast Anticancer Drug Screen. Data for the wt2 strain (AID 169);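 note: 0% = growth of vehicle-treated yeast cultures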; conditions: S. cerevisiae wt2 strain growth inhibition, hits give high values
# Outline: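 Steps: yeast strain treated with compound; growth recorded; inhibition calculated relative to cultures given vehicle alone.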
# [7] = NCI Yeast Anticancer Drug Screen. Data for the sgs1 strain (AID 173);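 note: 0% = growth of vehicle-only control cultures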; conditions: S. cerevisiae sgs1 mutant, hits give high values
# Outline: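 Inhibition of yeast growth served as the measure. The mutant strain was treated with each compound, and growth was normalised to cultures receiving vehicle alone.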
# [8] = NCI Yeast Anticancer Drug Screen. Data for the mlh1 rad18 strain (AID 175); conditions: S. cerevisiae mlh1 rad18 strain growth inhibition, hits give high values
# Outline: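 Compound-treated yeast growth, normalised to vehicle controls. Strain bears defined DNA repair mutations.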
# [9] = NCI Yeast Anticancer Drug Screen. Data for the rad52 strain (AID 147);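 note: 0% = growth of vehicle-treated control cultures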; conditions: S. cerevisiae rad52 mutant growth inhibition, hits give high values
# Outline: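 Genetically altered yeast (DNA damage repair defect) treated with compound; inhibition calculated relative to vehicle.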
# [10] = NCI Yeast Anticancer Drug Screen. Data for the wt1 strain (AID 149);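 note: 0% = growth of vehicle-treated wt1 cultures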; conditions: S. cerevisiae wt1 strain (SPY 50644) growth inhibition, hits give high values
# Outline: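 The wt1 strain was treated with compounds, and growth was compared with vehicle-treated cultures to give inhibition.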
# [11] = NCI Yeast Anticancer Drug Screen. Data for the rad50EPP+ strain (AID 151);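 note: 0% = growth of vehicle-treated control cultures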; conditions: S. cerevisiae rad50 mutant strain, hits give high values
# Outline: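 Strain rad50EPP+; compound exposure; % growth inhibition vs vehicle.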
# [12] = NCI Yeast Anticancer Drug Screen. Data for the mgt1 strain (AID 153); conditions: S. cerevisiae mgt1 mutant growth inhibition, hits give high values
# Outline: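 Read-out: yeast growth inhibition vs vehicle control. Strain mgt1, drawn from a panel altered in DNA damage repair or cell cycle control.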
# [13] = NCI Yeast Anticancer Drug Screen. Data for the rad50 strain (AID 155);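 note: 0% = growth of vehicle-only cultures of the same strain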; conditions: S. cerevisiae rad50 strain growth inhibition, hits give high values
# Outline: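 Cells are treated with compound, grown, and their growth is then scored against vehicle-only cultures of the same repair-deficient yeast strain.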
# [14] = NCI Yeast Anticancer Drug Screen. Data for the CLN2oe strain (AID 163);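 note: 0% = growth of vehicle-only control cultures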; conditions: S. cerevisiae CLN2oe strain, hits give high values
# Outline: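 Strain altered in cell-cycle control, incubated with compound; growth compared to solvent-treated controls.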
# [15] = NCI Yeast Anticancer Drug Screen. Data for the mlh1 strain (AID 171);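 note: 0% = growth of vehicle-treated control cultures of the same strain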; conditions: S. cerevisiae mlh1 strain growth inhibition, hits give high values
# Outline: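 Yeast screen: mutant strain plus compound, growth scored against vehicle control wells.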
# [16] = NCI Yeast Anticancer Drug Screen. Data for the rad18 strain (AID 177); conditions: S. cerevisiae rad18 mutant growth inhibition, hits give high values
# Outline: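 Inhibition values reflect reduced yeast growth compared with vehicle-treated controls, using a strain engineered with a DNA damage repair defect.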
# [17] = at 5.0 µM (retest, dose inferred, filed as 0.5)
# [18] = at 50.0 µM (retest, dose inferred, filed as 5.0)
smiles,measurement,setting,value
O=C1NC(=S)NC(=O)C1=Cc1ccc([N+](=O)[O-])o1,growth inhibition,[1]; at 100.0 µM,87% (active)
same,growth inhibition,[2]; at 1.2 µM,5%
same,growth inhibition,[2]; at 3.7 µM,-10%
same,growth inhibition,[2]; at 11.0 µM,-7%
same,growth inhibition,[2]; at 33.0 µM,16%
same,growth inhibition,[2]; at 100.0 µM,36%
same,growth inhibition,[3]; [17],1%
same,growth inhibition,[3]; [18],36%
same,growth inhibition,[3]; at 50.0 µM,48%
same,growth inhibition,[4]; [17],16%
same,growth inhibition,[4]; [18],35%
same,growth inhibition,[4]; at 50.0 µM,16.7%
same,growth inhibition,[5]; at 1.2 µM,11%
same,growth inhibition,[5]; at 3.7 µM,-9%
same,growth inhibition,[5]; [17],2%
same,growth inhibition,[5]; at 11.0 µM,-24%
same,growth inhibition,[5]; at 33.0 µM,-28%
same,growth inhibition,[5]; [18],10%
same,growth inhibition,[5]; at 50.0 µM,4.45%
same,growth inhibition,[5]; at 100.0 µM,53%
same,growth inhibition,[6]; at 1.2 µM,-20%
same,growth inhibition,[6]; at 3.7 µM,-12%
same,growth inhibition,[6]; at 11.0 µM,2%
same,growth inhibition,[6]; at 33.0 µM,-8%
same,growth inhibition,[6]; at 100.0 µM,64%
same,growth inhibition,[7]; at 1.2 µM,-11%
same,growth inhibition,[7]; at 3.7 µM,2%
same,growth inhibition,[7]; at 11.0 µM,10%
same,growth inhibition,[7]; at 33.0 µM,32%
same,growth inhibition,[7]; at 100.0 µM,54%
same,growth inhibition,[8]; [17],-15%
same,growth inhibition,[8]; [18],2%
same,growth inhibition,[8]; at 50.0 µM,64%
CC1CCC2(NC1)OC1CC3C4CCC5CC(OC6OC(CO)C(OC7OC(CO)C(O)C(OC8OCC(O)C(O)C8O)C7OC7OC(CO)C(O)C(O)C7O)C(O)C6O)CCC5(C)C4CCC3(C)C1C2C (stereo not drawn),growth inhibition,[9]; at 1.2 µM,30%
same,growth inhibition,[9]; at 3.7 µM,8%
same,growth inhibition,[9]; at 11.0 µM,12%
same,growth inhibition,[9]; at 33.0 µM,0%
same,growth inhibition,[9]; at 100.0 µM,76% (active)
same,growth inhibition,[10]; at 1.2 µM,-6%
same,growth inhibition,[10]; at 3.7 µM,-15%
same,growth inhibition,[10]; at 11.0 µM,-18%
same,growth inhibition,[10]; at 33.0 µM,-17%
same,growth inhibition,[10]; at 100.0 µM,40%
same,growth inhibition,[11]; at 1.2 µM,21%
same,growth inhibition,[11]; at 3.7 µM,3%
same,growth inhibition,[11]; at 11.0 µM,8%
same,growth inhibition,[11]; at 33.0 µM,13%
same,growth inhibition,[11]; at 100.0 µM,27%
same,growth inhibition,[12]; at 1.2 µM,-2%
same,growth inhibition,[12]; at 3.7 µM,-10%
same,growth inhibition,[12]; at 11.0 µM,-11%
same,growth inhibition,[12]; at 33.0 µM,-11%
same,growth inhibition,[12]; at 100.0 µM,44%
same,growth inhibition,[13]; at 1.2 µM,-2%
same,growth inhibition,[13]; at 3.7 µM,-16%
same,growth inhibition,[13]; [17],1%
same,growth inhibition,[13]; at 11.0 µM,-14%
same,growth inhibition,[13]; at 33.0 µM,-6%
same,growth inhibition,[13]; [18],98% (active)
same,growth inhibition,[13]; at 50.0 µM,28.9%
same,growth inhibition,[13]; at 100.0 µM,62%
same,growth inhibition,[1]; at 1.2 µM,13%
same,growth inhibition,[1]; at 3.7 µM,-14%
same,growth inhibition,[1]; [17],13%
same,growth inhibition,[1]; at 11.0 µM,-15%
same,growth inhibition,[1]; at 33.0 µM,2%
same,growth inhibition,[1]; [18],97% (active)
same,growth inhibition,[1]; at 50.0 µM,6.1%
same,growth inhibition,[1]; at 100.0 µM,14%
same,growth inhibition,[2]; at 1.2 µM,18%
same,growth inhibition,[2]; at 3.7 µM,6%
same,growth inhibition,[2]; at 11.0 µM,-5%
same,growth inhibition,[2]; at 33.0 µM,-18%
same,growth inhibition,[2]; at 100.0 µM,77% (active)
same,growth inhibition,[3]; [17],1%
same,growth inhibition,[3]; [18],93% (active)
same,growth inhibition,[3]; at 50.0 µM,-24.1%
same,growth inhibition,[14]; at 1.2 µM,-15%
same,growth inhibition,[14]; at 3.7 µM,-14%
same,growth inhibition,[14]; at 11.0 µM,-10%
same,growth inhibition,[14]; at 33.0 µM,-4%
same,growth inhibition,[14]; at 100.0 µM,46%
same,growth inhibition,[4]; [17],-19%
same,growth inhibition,[4]; [18],68%
same,growth inhibition,[4]; at 50.0 µM,28.8%
same,growth inhibition,[6]; at 1.2 µM,-7%
same,growth inhibition,[6]; at 3.7 µM,-20%
same,growth inhibition,[6]; at 11.0 µM,-22%
same,growth inhibition,[6]; at 33.0 µM,-11%
same,growth inhibition,[6]; at 100.0 µM,99% (active)
same,growth inhibition,[15]; at 1.2 µM,-4%
same,growth inhibition,[15]; at 3.7 µM,-5%
same,growth inhibition,[15]; at 11.0 µM,-8%
same,growth inhibition,[15]; at 33.0 µM,-12%
same,growth inhibition,[15]; at 100.0 µM,90% (active)
same,growth inhibition,[8]; [17],59%
same,growth inhibition,[8]; [18],97% (active)
same,growth inhibition,[8]; at 50.0 µM,87.6% (active)
same,growth inhibition,[16]; at 1.2 µM,4%
same,growth inhibition,[16]; at 3.7 µM,-19%
same,growth inhibition,[16]; at 11.0 µM,-14%
same,growth inhibition,[16]; at 33.0 µM,-25%
same,growth inhibition,[16]; at 100.0 µM,61%
